Measurements reported in the supplement of paper PMC10849652.
Of roughly 7,900 targets only a part is listed; those with a hit were picked by preference. About 0.6% of all pairs of compound and target were hits. Unmarked numbers belong to inactive results.

How the values were obtained:
Experiment in all cases: log2 fold change, soluble protein after heating vs DMSO (PISA); higher = thermal stabilisation; K562 cells, 10 uM, 30 min; active = over 0.2 and 3.5 SD of the protein, either way, in both replicates (recomputed)
erlotinib = compound: C#Cc1cccc(Nc2ncnc3cc(OCCOC)c(OCCOC)cc23)c1 [erlotinib]
In short: (§1)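 K562 cells at 2×10^6 cells/mL were exposed to 10 μM compound for 30 min, then aliquots were heated for 3 min across 48°C-58°C, pooled, and extracted in PBS containing 0.5% NP-40 at 4°C. The supernatant after 21,000xg for 90 min was taken as soluble protein and measured by TMTpro 16plex LC-MS/MS with channel sums equalised. Thermal stability is reported relative to control samples, with values from duplicates. Fold changes are given on a log2 scale.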

[1] = compound: C/C(=N\NC(=O)C1=CC(=CC=C1)S(=O)(=O)N2CCOCC2)/C3=C(C=CC(=C3)Cl)O
In short: as §1

[2] = compound: C1=CC(=C(C=C1Cl)C2=NC3=NC=CN=C3C(=N2)NC4=CC=NC=C4)F
In short: as §1

[3] = compound: C1=CC(=CC=C1C2=NC3=C(N2)C=C(C=C3)C(=O)N)OC4=CC=C(C=C4)Cl
In short: as §1

[4] = compound: C1=CC2=C(C=CC(=C2)/C=C\3/C(=O)NC(=NCC4=CC=CS4)S3)N=C1
In short: as §1

[5] = compound: C1=CC=C(C=C1)C2=NC(=C(N2)C3=CC=NC=C3)C4=CC(=C(C=C4)Cl)O
In short: as §1

[6] = compound: C1=CC=C2C(=C1)C3=NNC4=CC=CC(=C43)C2=O
In short: as §1

[7] = compound: C1CCN(C1)C(=O)NC2=CC=CC(=C2)NC3=NC=C(C(=N3)NCCC4=CN=CN4)Br
In short: as §1

[8] = compound: C1CN(CCC1(CC2=CC=C(C=C2)Cl)N)C3=NC=NC4=C3C=CN4
In short: as §1

IRAK-1-4 Inhibitor I = compound: C1COCCN1CCN2C3=CC=CC=C3N=C2NC(=O)C4=CC(=CC=C4)[N+](=O)[O-] [IRAK-1-4 Inhibitor I]
In short: as §1

[9] = compound: CC(=O)c1cnc2ccc(-c3cc(Cl)c(O)c(Cl)c3)nc2c1N[C@H]1CC[C@H](CN(C)C)CC1
In short: as §1

ralimetinib = compound: CC(C)(C)Cn1c(N)nc2ccc(-c3[nH]c(C(C)(C)C)nc3-c3ccc(F)cc3)nc21 [ralimetinib]
In short: as §1

[10] = compound: CC(C)(O)CC(=O)NCCn1ccc2ncnc(Nc3ccc(Oc4cccc(C(F)(F)F)c4)c(Cl)c3)c21
In short: as §1

[11] = compound: CC(C)C1=C2N=C(C=C(N2N=C1)NCC3=CC=CC=C3)NCCCCCCN
In short: as §1

[12] = compound: CC(C)C[C@@H](C=O)NC(=O)[C@H](CC(C)C)NC(=O)[C@H](CC(C)C)NC(=O)OCc1ccccc1
In short: as §1

pinometostat = compound: CC(C)N(C[C@H]1O[C@@H](n2cnc3c(N)ncnc32)[C@H](O)[C@@H]1O)[C@H]1C[C@@H](CCc2nc3cc(C(C)(C)C)ccc3[nH]2)C1 [pinometostat]
In short: as §1

[13] = compound: CC1=C(C(CC(=O)N1)C2=CC=C(C=C2)C(F)(F)F)C(=O)NC3=C(C=C4C(=C3)C=NN4)F
In short: as §1

[14] = compound: CC1=C(C2=C(C=C1)C(=O)C3=CC=CC=C3N2CCCN)C
In short: as §1

[15] = compound: C1=CC2=NC=CN=C2C=C1/C=C/3\C(=O)NC(=O)S3
In short: as §1

ibrutinib = compound: C=CC(=O)N1CCC[C@@H](n2nc(-c3ccc(Oc4ccccc4)cc3)c3c(N)ncnc32)C1 [ibrutinib]
In short: as §1

Chain of UniProt Q4ZG55 (Q4ZG55 whole entry, looked up): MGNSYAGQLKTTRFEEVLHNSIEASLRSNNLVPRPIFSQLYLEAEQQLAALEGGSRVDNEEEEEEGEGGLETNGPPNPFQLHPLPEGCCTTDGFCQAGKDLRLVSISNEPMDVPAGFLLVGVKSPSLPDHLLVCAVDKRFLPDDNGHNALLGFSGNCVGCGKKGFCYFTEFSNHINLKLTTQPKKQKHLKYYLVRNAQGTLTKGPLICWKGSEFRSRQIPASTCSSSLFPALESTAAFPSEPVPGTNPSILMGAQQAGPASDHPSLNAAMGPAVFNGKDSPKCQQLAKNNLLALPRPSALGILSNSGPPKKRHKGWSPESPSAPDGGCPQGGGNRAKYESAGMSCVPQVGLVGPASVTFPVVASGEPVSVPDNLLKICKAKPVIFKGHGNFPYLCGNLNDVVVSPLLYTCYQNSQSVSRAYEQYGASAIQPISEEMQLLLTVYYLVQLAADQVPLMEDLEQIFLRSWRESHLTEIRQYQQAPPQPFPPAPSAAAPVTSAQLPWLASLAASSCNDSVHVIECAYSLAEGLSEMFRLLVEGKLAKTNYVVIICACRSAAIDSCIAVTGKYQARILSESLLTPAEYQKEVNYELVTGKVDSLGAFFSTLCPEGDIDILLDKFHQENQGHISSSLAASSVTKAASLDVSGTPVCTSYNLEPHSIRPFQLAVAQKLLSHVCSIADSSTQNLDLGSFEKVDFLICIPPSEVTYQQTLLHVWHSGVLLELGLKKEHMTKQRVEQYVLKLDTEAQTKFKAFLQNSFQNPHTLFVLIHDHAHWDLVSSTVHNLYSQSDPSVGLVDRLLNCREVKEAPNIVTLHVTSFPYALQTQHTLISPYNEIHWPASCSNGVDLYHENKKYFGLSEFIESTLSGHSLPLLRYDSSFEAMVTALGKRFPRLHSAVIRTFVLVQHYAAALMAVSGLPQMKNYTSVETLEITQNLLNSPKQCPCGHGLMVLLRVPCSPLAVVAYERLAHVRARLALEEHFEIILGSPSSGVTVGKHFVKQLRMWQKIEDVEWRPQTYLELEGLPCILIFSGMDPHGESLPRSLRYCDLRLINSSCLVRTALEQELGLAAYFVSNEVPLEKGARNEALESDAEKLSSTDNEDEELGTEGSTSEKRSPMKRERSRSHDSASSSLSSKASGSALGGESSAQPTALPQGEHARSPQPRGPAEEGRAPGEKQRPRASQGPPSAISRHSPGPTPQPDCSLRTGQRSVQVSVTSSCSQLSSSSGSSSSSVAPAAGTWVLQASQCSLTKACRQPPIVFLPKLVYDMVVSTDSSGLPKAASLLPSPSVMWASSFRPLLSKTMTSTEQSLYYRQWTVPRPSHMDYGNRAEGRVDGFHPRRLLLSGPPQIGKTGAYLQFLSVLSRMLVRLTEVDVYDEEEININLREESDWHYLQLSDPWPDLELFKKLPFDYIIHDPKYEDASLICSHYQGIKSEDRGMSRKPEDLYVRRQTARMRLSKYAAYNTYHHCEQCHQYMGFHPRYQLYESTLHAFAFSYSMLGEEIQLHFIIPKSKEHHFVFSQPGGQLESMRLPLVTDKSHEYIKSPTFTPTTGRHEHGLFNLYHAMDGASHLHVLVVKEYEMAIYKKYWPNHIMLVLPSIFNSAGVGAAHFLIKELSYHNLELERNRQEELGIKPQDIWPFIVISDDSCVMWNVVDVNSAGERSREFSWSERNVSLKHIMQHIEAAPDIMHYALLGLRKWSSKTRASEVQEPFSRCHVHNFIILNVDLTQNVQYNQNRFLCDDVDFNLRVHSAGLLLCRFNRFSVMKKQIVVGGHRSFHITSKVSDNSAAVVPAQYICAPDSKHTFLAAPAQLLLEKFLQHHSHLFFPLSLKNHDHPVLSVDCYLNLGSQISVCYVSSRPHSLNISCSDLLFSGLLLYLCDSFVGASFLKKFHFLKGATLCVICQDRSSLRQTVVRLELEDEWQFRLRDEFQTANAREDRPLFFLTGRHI
Chain of UniProt P50213 (P50213 whole entry, looked up): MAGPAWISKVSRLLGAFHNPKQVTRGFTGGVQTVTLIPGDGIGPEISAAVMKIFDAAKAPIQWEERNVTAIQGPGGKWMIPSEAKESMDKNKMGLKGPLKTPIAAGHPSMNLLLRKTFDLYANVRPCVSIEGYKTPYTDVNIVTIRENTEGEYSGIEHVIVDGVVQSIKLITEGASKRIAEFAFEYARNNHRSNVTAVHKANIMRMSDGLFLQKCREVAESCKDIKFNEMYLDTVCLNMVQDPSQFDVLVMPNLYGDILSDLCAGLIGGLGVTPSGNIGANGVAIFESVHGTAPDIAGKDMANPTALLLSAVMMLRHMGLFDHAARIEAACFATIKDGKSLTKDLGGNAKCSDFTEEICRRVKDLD
Chain of UniProt O14976 (O14976 whole entry, looked up): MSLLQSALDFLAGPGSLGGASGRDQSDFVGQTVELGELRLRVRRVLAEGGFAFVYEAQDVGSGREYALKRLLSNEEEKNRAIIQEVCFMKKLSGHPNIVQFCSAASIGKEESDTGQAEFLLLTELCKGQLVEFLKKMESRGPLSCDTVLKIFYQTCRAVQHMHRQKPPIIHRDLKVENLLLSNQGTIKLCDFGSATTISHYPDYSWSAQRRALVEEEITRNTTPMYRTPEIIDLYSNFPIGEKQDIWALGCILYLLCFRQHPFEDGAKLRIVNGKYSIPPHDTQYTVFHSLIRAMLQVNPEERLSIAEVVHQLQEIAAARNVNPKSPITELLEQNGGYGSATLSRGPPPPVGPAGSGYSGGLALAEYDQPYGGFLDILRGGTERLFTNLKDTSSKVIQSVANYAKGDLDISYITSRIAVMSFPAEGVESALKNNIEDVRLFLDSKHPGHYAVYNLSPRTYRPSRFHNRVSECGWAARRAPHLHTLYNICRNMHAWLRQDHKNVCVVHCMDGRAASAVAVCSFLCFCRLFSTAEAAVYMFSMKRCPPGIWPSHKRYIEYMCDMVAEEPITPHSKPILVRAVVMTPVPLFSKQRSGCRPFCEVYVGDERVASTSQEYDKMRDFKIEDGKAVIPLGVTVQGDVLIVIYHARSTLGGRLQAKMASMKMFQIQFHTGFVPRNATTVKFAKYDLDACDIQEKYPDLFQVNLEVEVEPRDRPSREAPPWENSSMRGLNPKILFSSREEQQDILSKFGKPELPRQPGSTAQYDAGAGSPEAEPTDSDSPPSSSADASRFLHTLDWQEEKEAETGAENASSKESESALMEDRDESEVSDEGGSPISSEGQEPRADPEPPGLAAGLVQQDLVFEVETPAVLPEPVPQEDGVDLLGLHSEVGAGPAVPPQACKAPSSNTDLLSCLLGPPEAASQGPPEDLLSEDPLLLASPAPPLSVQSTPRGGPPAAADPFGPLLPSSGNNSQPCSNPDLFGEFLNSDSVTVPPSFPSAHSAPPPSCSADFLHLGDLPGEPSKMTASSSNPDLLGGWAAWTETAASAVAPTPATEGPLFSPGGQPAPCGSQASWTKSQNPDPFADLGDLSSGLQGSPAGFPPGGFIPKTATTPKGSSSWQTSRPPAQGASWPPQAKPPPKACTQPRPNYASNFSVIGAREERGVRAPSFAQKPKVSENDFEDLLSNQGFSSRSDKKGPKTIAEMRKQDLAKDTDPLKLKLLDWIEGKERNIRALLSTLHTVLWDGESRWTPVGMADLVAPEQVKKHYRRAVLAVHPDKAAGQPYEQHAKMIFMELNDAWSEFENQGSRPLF
Chain of UniProt Q92664 (Q92664 whole entry, looked up): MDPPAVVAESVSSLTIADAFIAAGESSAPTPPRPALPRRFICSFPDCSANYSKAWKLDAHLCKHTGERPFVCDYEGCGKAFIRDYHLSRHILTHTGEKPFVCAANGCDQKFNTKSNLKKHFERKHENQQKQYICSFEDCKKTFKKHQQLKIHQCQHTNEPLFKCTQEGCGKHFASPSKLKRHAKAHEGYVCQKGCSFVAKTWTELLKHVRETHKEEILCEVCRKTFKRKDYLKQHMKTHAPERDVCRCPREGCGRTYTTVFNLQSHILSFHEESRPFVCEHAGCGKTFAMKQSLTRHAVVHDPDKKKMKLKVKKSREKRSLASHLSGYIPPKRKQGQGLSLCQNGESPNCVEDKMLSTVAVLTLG
Chain of UniProt Q96SL8 (Q96SL8 whole entry, looked up): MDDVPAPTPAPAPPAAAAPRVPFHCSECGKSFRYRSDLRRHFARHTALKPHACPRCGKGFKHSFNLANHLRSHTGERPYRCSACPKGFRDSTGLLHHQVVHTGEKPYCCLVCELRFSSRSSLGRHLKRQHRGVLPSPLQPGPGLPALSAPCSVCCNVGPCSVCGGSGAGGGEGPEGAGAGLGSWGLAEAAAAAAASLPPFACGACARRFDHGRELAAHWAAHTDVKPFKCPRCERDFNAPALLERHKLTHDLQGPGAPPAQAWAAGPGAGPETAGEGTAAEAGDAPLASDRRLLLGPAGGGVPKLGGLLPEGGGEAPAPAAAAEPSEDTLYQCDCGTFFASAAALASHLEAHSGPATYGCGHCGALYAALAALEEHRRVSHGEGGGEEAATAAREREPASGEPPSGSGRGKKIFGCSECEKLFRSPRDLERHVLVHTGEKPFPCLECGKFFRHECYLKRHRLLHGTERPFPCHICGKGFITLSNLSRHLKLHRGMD
Chain of UniProt O14893 (O14893 whole entry, looked up): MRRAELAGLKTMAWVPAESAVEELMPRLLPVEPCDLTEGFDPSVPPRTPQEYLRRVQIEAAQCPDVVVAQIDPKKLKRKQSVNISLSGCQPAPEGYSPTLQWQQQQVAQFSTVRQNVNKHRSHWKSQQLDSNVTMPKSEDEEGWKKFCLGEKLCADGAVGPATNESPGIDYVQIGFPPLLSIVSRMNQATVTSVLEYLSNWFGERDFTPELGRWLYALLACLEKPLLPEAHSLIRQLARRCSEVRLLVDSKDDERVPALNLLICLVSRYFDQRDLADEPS

Target	log2 fold change (erlotinib)	log2 fold change [1]	log2 fold change [2]	log2 fold change [3]	log2 fold change [4]	log2 fold change [5]	log2 fold change [6]	log2 fold change [7]	log2 fold change [8]	log2 fold change (IRAK-1-4 Inhibitor I)	log2 fold change [9]	log2 fold change (ralimetinib)	log2 fold change [10]	log2 fold change [11]	log2 fold change [12]	log2 fold change (pinometostat)	log2 fold change [13]	log2 fold change [14]	log2 fold change [15]	log2 fold change (ibrutinib)
GAK (UniProt O14976)	0.64	-0.78	-0.133	-0.821	0.527	0.639	0.955	1.08	-0.265	-0.222	1.15	1.13	-0.015	-0.81	0.084	0.344	-0.213	-0.187		
IDH3A isoform 2 (UniProt P50213)	0.132	-0.572 (active)		-0.084	0.135		0.039	-0.052	0.164	0.196	-0.004			0.153		0.011	-0.033	0.059	-0.017	0.008
GEMIN2 (UniProt O14893)		-0.086	-0.428 (active)		0.057	-0.069	-0.042			-0.046	-0.061	0.049	-0.307		0.012	-0.096	0.044		-0.013	0.055
H3-3A (UniProt P84243)	0.085			-0.035				0.049	-0.218					-0.07			-0.004	0.656 (active)	-0.1	-0.016
GREB1 (UniProt Q4ZG55)	0.218	-0.751 (active)	0	-0.132	0.092		-0.044	-0.06	0.291	0.04	0.037		-0.032	0.26		-0.095		0.066		
FAT2 (UniProt Q9NYQ8)	0.115		0.26	-0.098		0		-0.166	0.186	0.103		0.182	-0.149	-0.002	0.225	0.051		0.132	0.096	0.107
FIZ1 (UniProt Q96SL8)			-0.272							-0.14			0.017			0.123	0.121			
GTF3A (UniProt Q92664)	-0.048	-0.117	0.095	0.116	0.157		-0.115	-0.019	0.174	0.034	0.065		-0.084	-0.036		0.004	0.249	0.107	0.004	-0.013
